Inconclusive results are not listed. Entries that show only a call come without a potency. Unmarked numbers belong to inactive results. Calls of active or inactive are those of the source. Calls follow the shape of the dose curve; as a rule, active = well fitted curve in the direction sought with a large enough effect; inconclusive = small, poorly fitted or top-dose-only effect, or another doubt; inactive = no such curve, though single readings can be large or run the other way. Bridge positions count the residues as written; N and C are the ends. Square brackets hold non-standard residues; d marks the D form. Side chains are listed from the residue outwards. Peptide text beside a SMILES is read from it. * marks the point of attachment. Phg(4-OMe) = COc1ccc([C@H](N)C(=O)O)cc1; d(aIle) = CC[C@H](C)[C@@H](N)C(=O)O; d(aThr) = C[C@@H](O)[C@@H](N)C(=O)O; NMeF = CN[C@@H](Cc1ccccc1)C(=O)O; Isobutyryl = CC(C)C(=O)*
Experiment: HPAF-II 12hr Apoptosis Induction qHTS against the NCATS CANVASS Library (AID 1347358)
Conditions: HPAF-II caspase-3/7 Caspase-Glo luminescence; series mostly up to 46.1 µM
Summary of the method: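 Cells plated at 500 per well are dosed with compound and incubated 12 hours at 37 degrees C. Caspase-Glo 3/7 reagent is added and, after 15 min at room temperature, luminescence proportional to caspase activity is measured.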
Potency is read from the fitted curve at half-maximal effect.

| Compound | Potency | caspase activation |
| --- | --- | --- |
| Cc1occ2c1C(=O)c1c(cc(O)c(O)c1O)C2=O | inactive |  |
| O=C1CC2OCC=C3CN4C5CC3C2[C@@H]2N1c1ccccc1[C@]52C[C@@H]4C1=C[C@H]2C3CC4N(CC[C@@]45c4ccccc4N(C1=O)[C@@H]25)C/C3=C/CO (some centres not stated) | inactive |  |
| CCC(=O)CCCCC[C@@H]1NC(=O)[C@H]2CCCCN2C(=O)[C@H](C(C)C)NC(=O)[C@H](Cc2cn(OC)c3ccccc23)NC1=O | inactive |  |
| C/C(=C\[C@H](C)C(=O)CCCC1CC(=O)NC(=O)C1)[C@@H]1OC(=O)/C=C/CC/C=C/[C@H](O)[C@@H](O)[C@@H]1C | inactive |  |
| C/C=C(/C)c1c(Cl)c(O)c(C)c2c1Oc1c(Cl)c(O)c(Cl)c(C)c1C(=O)O2 | inactive |  |
| C=C[C@@]1(C)CC[C@@H]([C@H](C)C(=O)/C=C/C(C)(C)O)O1 | inactive |  |
| C=CC(CCCCC)C1C(=O)NC(=O)C1C(=O)C1C(/C=C/C)C=CC2CC(C(=O)O)CC(C)C21 (configuration not stated) | inactive |  |
| C=C1CC[C@@H](O[C@H]2C[C@@](O)([C@H](C)NC(=O)c3[nH]c(C)c(Cl)c3Cl)[C@H](O)[C@@H](C)O2)[C@@H]2C=C[C@H](C)C(/C(O)=C3/C(=O)[C@H](C(C)C)N([C@@H]4O[C@H](C)[C@H](OC(N)=O)[C@H](OC(C)=O)[C@@H]4OC)C3=O)[C@@H]12 (some centres not stated) | inactive |  |
| COc1ccc([C@@H]2CC(=O)c3c(cc(O)c(C/C=C(\C)CCC=C(C)C)c3O)O2)cc1 |  | 1.72% [at 9.19 µM] |
| O=c1cc(-c2ccc(O)c(O)c2)oc2cc(O[C@@H]3O[C@H](CO)[C@@H](O)[C@H](O)[C@H]3O)cc(O)c12 | inactive |  |
| CC[C@H](C)[C@H]1NC(=O)[C@@H](NC(=O)C(C)C)[C@@H](C)OC(=O)[C@H](COC(=O)CNC(C)=O)NC(=O)[C@@H]([C@@H](C)O)NC(=O)[C@H](Cc2ccccc2)N(C)C(=O)[C@H](c2ccc(OC)cc2)NC1=O (Isobutyryl-T[d(aIle)][Phg(4-OMe)][NMeF][d(aThr)]S([Gly-Ac]); ester 1-C) | inactive |  |
| C[n+]1cc2cc(C(N)=O)[nH]c3c(=N)c(Cl)c(N)c1c23 | inactive |  |
| C/C1=C/[C@@H](C)[C@H](O)[C@@H](O)/C=C/CC/C=C/C(=O)O[C@@H]1[C@H](C)C(=O)CCCC1CC(=O)NC(=O)C1 | inactive |  |
| CC(=O)Oc1cc2c(c(OC(C)=O)c1C1CCc3cc(Cl)c(Cl)n31)C(=O)n1c-2cc(Cl)c1Cl (configuration not stated) | inactive |  |
| COc1ccc2[nH]c3c(c2c1)CCN1C[C@H]2C[C@@H](OC(=O)c4cc(OC)c(OC)c(OC)c4)[C@H](OC)[C@@H](OC)[C@H]2C[C@H]31 | inactive |  |
| O[C@H]1c2ccccc2-c2c3c(cc4c2[C@@H]1NCC4)OCO3 | inactive |  |
| CC(C)=CC[C@H]1C[C@@]2(CC=C(C)C)C(=O)[C@](CC=C(C)C)(C(=O)C(C(=O)c3ccccc3)=C2O)C1(C)C | inactive |  |
| C[C@]12CC[C@]3(C1)[C@H](CC2=O)C[C@@H](OC(=O)c1ccccc1)[C@H]1[C@](C)(C(=O)O)CCC[C@@]13C | inactive |  |
| CC(=O)O[C@H]1c2ccccc2-c2c3c(cc4c2[C@@H]1N(C(C)=O)CC4)OCO3 | inactive |  |

| Compound | Potency | caspase activation |
| --- | --- | --- |
| C=C[C@](Cl)(CBr)CCC=C(C)C | inactive |  |
| C=C1CC[C@@H](Br)C(C)(C)[C@]12CC=C(C)C(=O)C2 | inactive |  |
| COc1cc2c(cc1OC)[C@@H](c1ccc3c(c1)OCO3)C(C)C(C)C2=O (some centres not stated) | inactive |  |
| C[C@H]1C=C[C@H]2CCCC[C@@H]2[C@H]1C(=O)[C@H]1CC2=C(C(=O)O)CCN2C1=O | inactive |  |
| C/C(=C\[C@H](C)C(=O)/C=C/CC1CC(=O)NC(=O)C1)[C@@H]1OC(=O)/C=C/CC/C=C/C[C@@H](O)[C@@H]1C | inactive |  |
| CC(C)[C@]12CC[C@@]3(C)[C@H](C)CC[C@H](O)[C@@]3(CC1)c1cc3c(cc12)[nH]c1ccccc13 | inactive |  |
| CC(C)=CCC[C@]12c3cc4c(cc3CC[C@@]1(C)[C@H](C)CC[C@@H]2O)[nH]c1ccccc14 | inactive |  |
| Oc1ccc(C2Oc3cc(O)c4c(c3[C@@H]2c2cc(O)cc(O)c2)[C@H]2C(c3ccc(O)cc3)c3c(O)cc5c(c3[C@H]2C4c2ccc(O)cc2)[C@H](c2cc(O)cc(O)c2)C(c2ccc(O)cc2)O5)cc1 (some centres not stated) | inactive |  |
| C=C(C)CC[C@H](Cc1c(O)cc(O)c2c1O[C@H](c1ccc(O)cc1)CC2=O)C(=C)C | inactive |  |
| COc1cc(/C=C/C(=O)OC[C@@H](Cc2ccc(O)c(OC)c2)[C@@H](COC(=O)/C=C/c2ccc(O)c(OC)c2)Cc2ccc(O)c(OC)c2)ccc1O | 11.8 µM (active) |  |
| C=CC(CCCCC)C1C(=O)NC(=O)C1C(=O)C1C2C(C)CC(C(=O)O)CC2CC1(O)C(=O)/C=C/C (configuration not stated) | inactive |  |
| C[C@]12CCC[C@](C)(C(=O)O)[C@@H]1CC[C@@]1(C)c3cocc3CC[C@H]21 | inactive |  |
| COc1c(O)cc2c(c1O)C(=O)c1c(coc1C)C2=O | inactive |  |
| CC(C)C[C@@H]1c2c(O)c(C=O)c(O)c(C=O)c2O[C@]2(C)C=C[C@@H](C(C)C)C[C@H]12 | inactive |  |
| COc1cc2c(c(O)c1O)C(=O)c1c(coc1C)C2=O | inactive |  |
| CO[C@H]1[C@@H](OC(=O)/C(C)=C\[C@@H]2O[C@@H]2[C@H]2O[C@H]2C)[C@H](O)[C@H](OCC23C[C@@H]4[C@H](C)CC[C@H]4C4(C=O)CC2C=C(C(C)C)C34C(=O)O)O[C@@H]1C (some centres not stated) | inactive |  |
| C/C=C/C1C=CC2CC(C)CC(C)C2C1C(=O)CC(=O)NC(CO)C/C=C/CCCCC (configuration not stated) | inactive |  |
| CC[C@H]1[C@H](C)[C@H](c2cc(OC)c(OC)cc2OC)[C@@H](C)[C@H](c2cc(OC)c(OC)cc2OC)[C@@]12C=C(OC)C(=O)C=C2OC | inactive |  |
